# Experimental data taken from PubChem BioAssay (NCATS).
# Records with an inconclusive call do not appear. Where a call stands in place of a potency, no number is given. Activity calls are given as the source filed them. Unless noted, calls follow the shape of the dose curve; as a rule, active = well fitted curve in the direction sought with a large enough effect; inconclusive = small, poorly fitted or top-dose-only effect, or another doubt; inactive = no such curve, though single readings can be large; an effect the other way counts as inactive or inconclusive.
# How the values were obtained:
# [1] = Validation qHTS assay for inhibitors of Activation Induced Cytidine Deaminase (AID): UDG Counterscreen signal (AID 1347427)
# Summary of the method: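 Counterscreen read of UDG activity (2 U/mL, 4/3x) in the FRET deamination format with AID (1 uM, 4/3x), DJC20/DJC23 substrates (250 nM, 4x), 4 h at room temperature. NaOH stop, fluorescence at 560 ex/665 em.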
# [2] = target: Single-stranded DNA cytosine deaminase (Homo sapiens) (UniProt Q9GZX7); experiment: Validation qHTS assay for inhibitors of Activation Induced Cytidine Deaminase (AID): AID signal (AID 1347429)
# Summary of the method: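 Fluorescence at 540 nm excitation and 590 nm emission reports ssDNA cytosine deamination by AID, with UDG in the same well. Compound-treated reactions ran 4 hr at room temperature with DJC20/DJC23 substrate, followed by 30 min NaOH treatment.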
# [3] = Primary qHTS for inhibitors of SARS-S pseudo-typed particle cell entry (AID 1479145; calls by dose curve; also: series mostly up to about 57 µM; nearly all actives have a fitted effect of over 45% in size); details: outcome: dose series up to 57.1 µM unless noted
# [4] = Primary qHTS for Huh7 cytotoxicity: counterscreen for inhibitors of MERS-S pseudotyped particle cell entry (AID 1479147; calls by dose curve); details: outcome: dose series up to 57.1 µM unless noted
# [5] = Primary qHTS for inhibitors of MERS-S pseudo-typed particle cell entry (AID 1479149; calls by dose curve; also: nearly all actives have a fitted effect of over 60% in size); details: outcome: dose series up to 57.1 µM unless noted
# [6] = Primary qHTS for Vero E6 cytotoxicity: counterscreen for inhibitors of SARS-S pseudo-typed particle cell entry (AID 1479150; calls by dose curve)
# Chain of Single-stranded DNA cytosine deaminase (Homo sapiens) (Q9GZX7 whole entry, looked up): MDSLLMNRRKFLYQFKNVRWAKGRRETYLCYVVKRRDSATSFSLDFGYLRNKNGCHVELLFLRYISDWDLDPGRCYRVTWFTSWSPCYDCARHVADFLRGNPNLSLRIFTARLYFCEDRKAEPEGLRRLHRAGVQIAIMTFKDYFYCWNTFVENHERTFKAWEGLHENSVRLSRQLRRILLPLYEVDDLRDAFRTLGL
smiles,measurement,setting,value
O=C(O)c1cc[c]([Hg][Cl])cc1,Potency,[1],inactive
same,Potency,[2],inactive
NC(=O)COc1c(F)cc(SCCNS(=O)(=O)c2ccccc2)cc1F,Potency,[1],inactive
same,Potency,[2],inactive
CC(=O)NBr,Potency,[1],inactive
same,Potency,[2],inactive
NCC(CP(=O)(O)O)c1ccc(Cl)cc1 (configuration not stated),Potency,[1],inactive
same,Potency,[2],inactive
Clc1cc(I)cc(Cl)c1NC1=NCCN1,Potency,[1],inactive
same,Potency,[2],inactive
CCN(CCCl)Cc1ccccc1Br,Potency,[1],inactive
same,Potency,[2],inactive
N[C@@H](CCl)C(=O)O,Potency,[1],inactive
same,Potency,[2],inactive
c1ccc2cc(CC3=NCCN3)ccc2c1,Potency,[1],inactive
same,Potency,[2],inactive
O=C1C=CC(=O)C=C1,Potency,[1],inactive
same,Potency,[2],inactive
CN1CC[C@@]2(C)c3cc(OC(=O)Nc4ccccc4)ccc3N(C)[C@@H]12,Potency,[1],inactive
same,Potency,[2],inactive
CC(N)Cc1c[nH]c2ccc(OCc3cccs3)cc12 (configuration not stated),Potency,[1],inactive
same,Potency,[2],inactive
CCCN1CCC[C@@H](c2cccc(O)c2)C1,Potency,[1],inactive
same,Potency,[2],inactive
NNC(N)=O,Potency,[1],inactive
same,Potency,[2],inactive
CCCN1CCc2cc(O)cc3c2[C@H]1Cc1ccc(O)c(O)c1-3,Potency,[1],inactive
same,Potency,[2],inactive
C[C@H](Cc1ccc2c(c1)OC(C(=O)O)(C(=O)O)O2)NC[C@H](O)c1cccc(Cl)c1,Potency,[1],inactive
same,Potency,[2],inactive
COc1cc(CC(C)N)c(OC)cc1I (configuration not stated),Potency,[1],inactive
same,Potency,[2],inactive
CCCN1CC[C@@H]2c3cc(O)ccc3CC[C@@H]21,Potency,[1],inactive
same,Potency,[2],inactive
CCCCCCC(C)(C)c1ccc([C@@H]2C[C@H](O)CC[C@H]2CCCO)c(O)c1,Potency,[1],inactive
same,Potency,[2],inactive
CC(Cc1ccc(OCC(=O)O)cc1)NCC(O)c1cccc(Cl)c1 (configuration not stated),Potency,[1],inactive
same,Potency,[2],inactive
COc1ccc2c(c1)c(CCN1CCOCC1)c(C)n2C(=O)c1cccc(Cl)c1Cl,Potency,[1],inactive
same,Potency,[2],inactive
COc1ccc2c(c1O)-c1cccc3c1[C@@H](C2)N(C)CC3,Potency,[1],inactive
same,Potency,[2],inactive
COc1ccc(CNC(=O)/C=C/c2ccc3[nH]cc(CCN(C)C)c3c2)cc1,Potency,[1],inactive
same,Potency,[2],inactive
C[N+]1(C)C2CCC1CC(OC(=O)c1c[nH]c3ccccc13)C2 (configuration not stated),Potency,[1],inactive
same,Potency,[2],inactive
C[N+](C)(C)CCOC(=O)CBr,Potency,[1],inactive
same,Potency,[2],inactive
OC1CCCCC1N1CCC(c2ccccc2)CC1 (configuration not stated),Potency,[1],inactive
same,Potency,[2],inactive
NC(Cc1ccc(N(CCCl)CCCl)cc1)C(=O)O (configuration not stated),Potency,[1],inactive
same,Potency,[2],inactive
C[N+](C)(C)CC#CCN1CCCC1=O,Potency,[1],inactive
same,Potency,[2],inactive
O=[N+]([O-])c1cc(O)c(O)c([N+](=O)[O-])c1,Potency,[1],inactive
same,Potency,[2],inactive
CCS(=O)(=O)Nc1cccc(C(=C2CCCCC2)c2cnc[nH]2)c1,Potency,[1],inactive
same,Potency,[2],inactive
CCCN(CCC)[C@H]1CCc2c(F)ccc(O)c2C1,Potency,[1],inactive
same,Potency,[2],inactive
C=CCN(C1=NCCN1)c1c(Cl)cccc1Cl,Potency,[1],inactive
same,Potency,[2],inactive
C=CCN1CCC23c4c5ccc(O)c4O[C@H]2C(=O)CC[C@@]3(O)C1C5 (some centres not stated),Potency,[2],inactive
Cc1c2ccncc2c(C)c2c1[nH]c1ccccc12,Potency,[1],inactive
same,Potency,[2],inactive
COc1ccc(OC)c(C(O)C(C)N)c1 (configuration not stated),Potency,[1],inactive
same,Potency,[2],inactive
same,outcome,[3],inactive
same,outcome,[4],inactive
same,outcome,[5],inactive
same,Potency,[6],inactive
NNC(=O)c1ccc(O)cc1,Potency,[2],inactive
